Measured values: PubChem BioAssay (NCATS)
Activity calls are given as the source filed them. No rule for the calls is given here.

What follows are compounds tested on HIV-1 nucleocapsid protein NCp7 (binding to TG oligonucleotide) (assay: HIV Nucleocapsid (AID 346;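 also: potency is for inhibitors that block NC binding and lower polarization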)). Settings: HIV-1 NC / fluorescein-TGTGTGTG probe, fluorescence polarization.
Summary of the method: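 HIV-1 NC (100 nM) binding to fluorescein-labelled ssDNA TG4xF (10 nM) in Hepes pH 7.5, 250mM NaCl, 1uM ZnCl2, TCEP and 2-mercaptoethanol; compounds pin-transferred, 1 hr room temperature, fluorescence polarization read on CCD imager.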
Potency is read from the fitted curve at half-maximal effect.

Row | Compound | Potency
1 | COc1ccc(-c2nc3cnc(Nc4cccc(OC)c4)nc3n(C3CC3)c2=O)cc1 | 15.7 µM (inactive)
2 | N#CCCn1c(=O)c(-c2ccccc2)nc2cnc(N3CCOCC3)nc21 | > 20 µM (inactive)
3 | Cn1cc(-c2nc3cnc(Oc4cccc(Cl)c4)nc3n(CCC#N)c2=O)c2ccccc21 | > 20 µM (inactive)
4 | c1ccc(Nc2nc(-c3ccoc3)nc3ccccc23)cc1 | > 20 µM (inactive)
5 | COc1ccc(NC(=O)N2CC3(CCN(C(=O)c4csnn4)CC3)C2)cc1 | > 20 µM (inactive)
6 | CS(=O)(=O)N1CCC2(CC1)CN(c1cccc(-c3ccccc3)c1)C2 | > 20 µM (inactive)
7 | O=S(=O)(c1ccccc1)N1CCC2(CC1)CN(c1ccncc1)C2 | > 20 µM (inactive)
8 | COCCNc1nc(-c2cccc(OC)c2)nc2ccccc12 | > 20 µM (inactive)
9 | O=C(c1ccco1)N1CCC2(CC1)CN(C(c1ccccc1)c1ccccc1)C2 | > 20 µM (inactive)
10 | N#CCCn1c(=O)c(-c2cc(F)cc(F)c2)nc2cnc(Oc3ccccc3)nc21 | > 20 µM (inactive)
11 | CN(C)c1ncc2nc(-c3cc(F)cc(F)c3)c(=O)n(Cc3cccs3)c2n1 | > 4 µM (inactive)
12 | COc1ccc(NC(=O)N2CCC3(CC2)CCN(C(=O)c2ccncc2)CC3)cc1 | > 20 µM (inactive)
13 | COc1cccc(-c2cncnc2NCc2ccc(OC)cc2OC)c1 | > 20 µM (inactive)
14 | COCCn1c(=O)c(-c2ccccc2)nc2cnc(OC)nc21 | > 20 µM (inactive)
15 | CCNc1ncc2nc(-c3ccccc3)c(=O)n(C[C@H]3CCCO3)c2n1 | > 20 µM (inactive)
